# Results: PubChem BioAssay (NCATS)
# Results filed as inconclusive are left out. Unmarked numbers belong to inactive results. Active and inactive are the calls of the source. Calls come from the whole dose curve; as a rule, active = well fitted cell-killing curve with a large enough effect; inconclusive = small, poorly fitted or top-dose-only effect, or effect the other way; inactive = no such curve, though single readings can be large or run the other way.
# What was measured:
# [1] = Quantitative High-Throughput drug screen in 47 multiple myeloma cell lines against the NCATS MIPE library collection: XG1_PLB cell viability assay (AID 1919866); note: nearly all actives have a fitted effect of over 35% in size
# Method in brief: (§1)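 MIPE 4.0 approved/investigational drugs; 500 cells/well; 48 h 37 °C humidified 5% CO2; CTG luminescence readout; DMSO = 100%, media = 0% viability.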
# [2] = Quantitative High-Throughput drug screen in 47 multiple myeloma cell lines against the NCATS MIPE library collection: PE2_PLB cell viability assay (AID 1919869); note: nearly all actives have a fitted effect of over 35% in size
# Method in brief: as §1
# [3] = Quantitative High-Throughput drug screen in 47 multiple myeloma cell lines against the NCATS MIPE library collection: PCM6_Riken cell viability assay (AID 1919870); note: nearly all actives have a fitted effect of over 30% in size
# Method in brief: as §1
# [4] = Quantitative High-Throughput drug screen in 47 multiple myeloma cell lines against the NCATS MIPE library collection: RPMI8226_ATCC cell viability assay (AID 1919871); note: nearly all actives have a fitted effect of over 30% in size
# Method in brief: as §1
# [5] = Quantitative High-Throughput drug screen in 47 multiple myeloma cell lines against the NCATS MIPE library collection: OPM2_DSMZ cell viability assay (AID 1919872); note: nearly all actives have a fitted effect of over 30% in size
# Method in brief: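 Viability readout: CellTiter-Glo luminescence following 5 min room-temperature incubation with reagent. Prior exposure: 48 h, 37C, humidified 5% CO2, 500 cells per well.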
# [6] = Quantitative High-Throughput drug screen in 47 multiple myeloma cell lines against the NCATS MIPE library collection: KMS11_JCRBsus cell viability assay (AID 1919873); note: nearly all actives have a fitted effect of over 50% in size
# Method in brief: as §1
# [7] = Quantitative High-Throughput drug screen in 47 multiple myeloma cell lines against the NCATS MIPE library collection: KMS28BM_JCRB cell viability assay (AID 1919874); note: nearly all actives have a fitted effect of over 35% in size
# Method in brief: as §1
# [8] = Quantitative High-Throughput drug screen in 47 multiple myeloma cell lines against the NCATS MIPE library collection: UTMC2_PLB cell viability assay (AID 1919868); settings: CellTiter-Glo ATP luminescence, 48 h; viability (% of DMSO control): at 45.8 µM (top of the series); note: nearly all actives have a fitted effect of over 55% in size
# Method in brief: as §1
# Potency is the fitted concentration of half-maximal effect.
SMILES,Potency [1],Potency [2],Potency [3],Potency [4],Potency [5],Potency [6],Potency [7],Potency [8]
CN1CC(=O)NC1=NC(=O)Nc1cccc(Cl)c1,29.6 µM (active),20.9 µM (active),23.5 µM (active),14.8 µM (active),inactive,11.8 µM (active),inactive,
C#CCN(C)CC1=Cc2ccccc2Oc2ccccc21,inactive,inactive,inactive,inactive,inactive,,inactive,
CCCCCCCCCCCCCCCC(=O)O[C@H]1[C@@H](O)[C@@H](O)[C@@H]([C@H](NC(=O)[C@@H]2C[C@@H](CCC)CN2C)[C@H](C)Cl)O[C@@H]1SC,inactive,10.5 µM (active),inactive,3.32 µM (active),inactive,inactive,,
NC(=O)c1ccc(N(C(N)=O)c2c(F)cccc2F)nc1-c1ccc(F)cc1F,2.96 µM (active),16.6 µM (active),,inactive,inactive,inactive,inactive,9.35 µM (active)
COc1cc2nccc(Oc3ccc(NC(=O)Nc4ccc(F)cc4F)c(F)c3)c2cc1OC,inactive,,inactive,,4.69 µM (active),2.09 µM (active),1.05 µM (active),inactive
CCC[C@@H](NC(=O)[C@@H]1[C@H]2CCC[C@@H]2CN1C(=O)[C@@H](NC(=O)[C@@H](NC(=O)c1cnccn1)C1CCCCC1)C(C)(C)C)C(=O)C(=O)NC1CC1,14.8 µM (active),,,16.6 µM (active),,,18.7 µM (active),inactive
O[C@@H](COc1cccc2ncccc12)CN1CCN(C2c3ccccc3[C@@H]3[C@H](c4ccccc42)C3(F)F)CC1 (some centres undefined),7.43 µM (active),16.6 µM (active),10.5 µM (active),20.9 µM (active),inactive,4.18 µM (active),,
COc1cc2c(cc1OC)[C@@H]1Cc3ccc(OC)c(OC)c3CN1CC2,inactive,,,18.7 µM (active),13.2 µM (active),7.43 µM (active),8.33 µM (active),
Cc1csc(-c2nnc(Nc3ccc(Oc4ncccc4-c4ccnc(N)n4)cc3)c3ccccc23)c1,0.469 µM (active),,20.9 µM (active),,,,,
O=C(O)CCNc1cc(N2CCc3ccccc3CC2)nc(-c2ccccn2)n1,20.9 µM (active),inactive,,inactive,inactive,inactive,,
COc1nccc(-c2c(-c3ccc(F)cc3)ncn2C2CCNCC2)n1,14.8 µM (active),,,,inactive,,0.469 µM (active),
CCCC1OC2C[C@@H]3[C@H]4CCC5=CC(=O)C=C[C@]5(C)[C@H]4C(O)C[C@]3(C)[C@]2(C(=O)CO)O1 (some centres undefined),inactive,inactive,,,,0.0015 µM (active),,
CN(C)N=Nc1nc[nH]c1C(N)=O,2.64 µM (active),,inactive,inactive,inactive,inactive,,
CCOc1ccccc1N=Nc1c(C)[nH]n(-c2nc(-c3ccccc3)cs2)c1=O,1.05 µM (active),inactive,,2.35 µM (active),inactive,,,
CC(=O)OCC(=O)[C@@]12OC(C)(C)O[C@H]1C[C@H]1[C@@H]3C[C@H](F)C4=CC(=O)C=C[C@]4(C)[C@@]3(F)[C@@H](O)C[C@@]12C,inactive,,inactive,0.0083 µM (active),inactive,0.0166 µM (active),inactive,
CCN1CCC(n2cc(CNc3cc(Cl)c4ncc(C#N)c(Nc5ccc(F)c(Cl)c5)c4c3)nn2)CC1,23.5 µM (active),,20.9 µM (active),16.6 µM (active),,20.9 µM (active),20.9 µM (active),
O=C(O)C1=NC(C(=O)O)CC(C=CN2c3cc(O)c(OC4OC(CO)C(O)C(O)C4O)cc3CC2C(=O)O)=C1 (centres undefined),inactive,inactive,,inactive,,inactive,,
N#CC(=C1Nc2ccccc2S1)c1ccnc(OCc2ccc(CN3CCOCC3)cc2)n1,1.18 µM (active),5.26 µM (active),,20.9 µM (active),,1.05 µM (active),,
CC(C)(C)c1[nH]cnc1C=c1[nH]c(=O)c(=Cc2ccccc2)[nH]c1=O,inactive,,,,inactive,inactive,,
N=C1SC(=Cc2ccc(-c3ccc4c(c3)C(=O)NC4=O)o2)C(=O)N1c1ccc(Br)cc1,2.35 µM (active),2.09 µM (active),,3.32 µM (active),2.64 µM (active),inactive,inactive,
COc1cc(N2CCN(C)CC2)ccc1Nc1nc(N)c(C(=O)c2c(Cl)cccc2Cl)s1,23.5 µM (active),,,,,18.7 µM (active),,
COc1c(C)cnc(Cn2cnc3c(Cl)nc(N)nc32)c1C,0.118 µM (active),0.235 µM (active),,,0.187 µM (active),0.0662 µM (active),,
N#CC1(c2cccc(C(=O)Nc3cc(Oc4ccc5nc(NC(=O)C6CC6)sc5n4)ccc3F)c2Cl)CC1,2.35 µM (active),,14.8 µM (active),1.05 µM (active),,0.132 µM (active),,
CCCCC(C=O)NC(=O)C(CC(C)C)NC(=O)OCc1ccccc1 (centres undefined),inactive,,inactive,,14.8 µM (active),,23.5 µM (active),
Cc1cc(-c2ncc(CC(=O)Nc3ccc(-c4cnccn4)cn3)cc2C)ccn1,16.6 µM (active),18.7 µM (active),,,,1.87 µM (active),,
Cc1cnc(-c2cc(N3CCN(C(=O)CCS(C)(=O)=O)CC3)ncc2Cl)c(C)c1,16.6 µM (active),,inactive,inactive,inactive,,,
O=C(Nc1ccccc1)Nc1ccc(-c2ccc(C(=O)[C@H]3CCC[C@H]3C(=O)O)cc2)cc1,2.96 µM (active),inactive,,inactive,inactive,inactive,inactive,
